From PubChem BioAssay (NCATS) come the findings set out here.

A short description of this experiment: High-throughput drug toxicity screening in the BPDCN cell line Cal-1 (AID 1224825). To be noted: Cal-1 BPDCN cell viability, qHTS; at 45.8 µM (top of the series) unless noted. The text has this:
Blastic plasmacytoid dendritic cell neoplasm (BPDCN) is a rare, aggressive and largely incurable hematologic malignancy originating from plasmacytoid dendritic cells (pDCs). Although an initial response to chemotherapy is common, BPDCN prognosis is extremely poor and most patients relapse with drug-resistant disease leading to a median overall survival of ~1 year after diagnosis. To explore novel potential therapeutic strategies in BPDCN, we performed a high-throughput drug toxicity screening in BPDCN cell liens, using of a library of 1,912 small molecules, enriched for compounds that are either approved or in early stages of development for cancer therapy.
A total of 500 exponentially growing Cal-1 cells were seeded per well in 5 uL of media (RPMI + Glutamine, without phenol red plus10% FBS and 1X Pen/Strep) into 1536-well solid white high base tissue culture treated Greiner One Bio Plates (789173-F), using a multidrop combi dispenser and a small sterile cassette. Compounds and controls totaling 23nL per well (negative control DMSO and positive control 9.2 uM Bortezomib-final) were immediately added to the plates using a 1536 head pin tool from Kalypsys. The plates were then covered with stainless steel gasket lids from Kalypsys and incubated for 48 hours at 37C under 95% relative humidity with 5% CO2. After 48 hours, the plates were removed and allowed to reach room temperature before 3 uL of Cell Titer Glo reagent (Promega) were added using an Aurora Flying Reagent Dispenser Bioraptor. The plates were then spun at 1000 rpms to remove bubbles and incubated for 15 minutes at room temperature before reading on a ViewLux using a luminescent filter with a 10 second exposure. The relative luciferase units were used to calculated percent activity using DMSO as 100% and Bortezomib as 0%.
(In general: Quantitative high-throughput screening tests each substance at several concentrations.)
Turning to `C[C@H](Cn1cnc2c(N)ncnc21)OCP(=O)(O)O`, the viability (% of control) is 130%.
For the compound `CC(C)[C@H](N)C(=O)OCCOCn1cnc2c(=O)[nH]c(N)nc21`, the viability (% of control) came out at 28.8%.
With `C=CCc1cc(OC)c(O)c(C(=O)NCCO)c1` the figure was 128%; with `COc1cc(Nc2c(C#N)cnc3cc(OCCCN4CCN(C)CC4)c(OC)cc23)c(Cl)cc1Cl`, 3.18%; with `O=Nc1c(-c2c(O)[nH]c3cc(Br)ccc23)[nH]c2ccccc12`, 1.62%.
With `CCCCCCCCCCCCCCCCCCCCCCO` the figure was 105%.
With `CN(C)[C@@H](CCOc1cccc2ccccc12)c1ccccc1`, the viability (% of control) was found to be 78.2%.
With `NC(=NCc1ccccc1)NC(=O)c1nc(Cl)c(N)nc1N` the figure was 133%; with `CCC1=C(C)CN(C(=O)NCCc2ccc(S(=O)(=O)NC(=O)NC3CCC(C)CC3)cc2)C1=O` (stereo not given), 118%.
For `N=C(N=C(N)N)N1CCOCC1`, the viability (% of control) came out at 127%.
For `Cn1c(NCCN(CCO)CCCc2ccc([N+](=O)[O-])cc2)cc(=O)n(C)c1=O`, the viability (% of control) was determined as 67.6%.
As for `CN1C(C(=O)Nc2ccccn2)=C(O)c2sccc2S1(=O)=O`, the viability (% of control) was determined as 90.4%.
In the case of `Nc1ccc(S(N)(=O)=O)cc1`, the viability (% of control) worked out at 112%.
On to `c1ccc2[nH]c(-c3cscn3)nc2c1`, for which the viability (% of control) stood at 102%.
For the compound `O=c1c(O)c(-c2ccc(O)cc2O)oc2cc(O)cc(O)c12`, the viability (% of control) amounted to 84.9%.
As to `Cc1cc2cc3c(C)cc(=O)oc3c(C)c2o1`, the viability (% of control) came to 8.43%.
`COC(=O)C1=C(C)NC(C)=C(C(=O)OC(C)C)C1c1cccc2nonc12` (stereo not given): the viability (% of control) was found to be 105%.
With `CS(=O)(=O)OCCCCOS(C)(=O)=O`, the viability (% of control) is 62.5%.
For the compound `NCCCCNCCCN`, the viability (% of control) was 3.12%.
Consider `O=C1c2c(O)cc(O)cc2OC(c2ccc(O)c(O)c2)C1O` (stereo not given), for which the viability (% of control) amounted to 105%.
For the compound `O=c1c(O)c(-c2cc(O)c(O)c(O)c2)oc2cc(O)cc(O)c12`, the viability (% of control) worked out at 111%.
Under `Cc1cc(C2CCCCC2)n(O)c(=O)c1` stands 5.31%; under `Cc1nc(Nc2ncc(C(=O)Nc3c(C)cccc3Cl)s2)cc(N2CCN(CCO)CC2)n1`, 11.7%.
Turning to `CCc1nc(N)nc(N)c1-c1ccc(Cl)cc1`, the viability (% of control) was found to be 37.1%.
Regarding `N=C(N)c1ccc2cc(OC(=O)c3ccc(N=C(N)N)cc3)ccc2c1`, the viability (% of control) is 102%.
As to `Cc1ncc([N+](=O)[O-])n1CC(C)O` (stereo not given), the viability (% of control) came to 98.4%.
As for `CCOC(=O)C1=C(O)C(=O)N(Cc2ccccc2)C1`, the viability (% of control) was determined as 112%.
Consider `CN(c1nccc(=O)[nH]1)C1CCN(c2nc3ccccc3n2Cc2ccc(F)cc2)CC1`, for which the viability (% of control) amounted to 108%.
For `C[C@H](Cc1ccc(O)c(O)c1)[C@@H](C)Cc1ccc(O)c(O)c1`, the viability (% of control) stood at 5.77%.
With `O=C(O)c1cccnc1Nc1cccc(C(F)(F)F)c1`, the viability (% of control) worked out at 88.7%.
With `C[C@@H](N)C1CCC(C(=O)Nc2ccncc2)CC1` (stereo not given in full) the figure was 79.9%; with `CC(=O)O[C@H]1C(=O)[C@@]2(C)C([C@H](OC(=O)c3ccccc3)[C@]3(O)C[C@H](OC(=O)[C@H](O)[C@@H](NC(=O)c4ccccc4)c4ccccc4)C(C)=C1C3(C)C)[C@]1(OC(C)=O)CO[C@@H]1C[C@@H]2O` (stereo not given in full), 12.8%.
With `Cc1cc(Cl)ccc1OCCCC(=O)NO` the figure was 3.6%; with `CCOc1cc(CC(=O)N[C@@H](CC(C)C)c2ccccc2N2CCCCC2)ccc1C(=O)O`, 27.5%; with `CC(C)c1ccc2oc3nc(N)c(C(=O)O)cc3c(=O)c2c1`, 97.4%.
As to `O=c1ccc2ccc(O)c(O)c2o1`, the viability (% of control) was determined as 20.8%.
For the compound `Cc1cccc(CN2CCN(C(c3ccccc3)c3ccc(Cl)cc3)CC2)c1` (stereo not given), the viability (% of control) was 94%.
As to `O=C(NCCO[N+](=O)[O-])c1cccnc1`, the viability (% of control) is 117%.
With `CC1(C)NC(=O)N(c2ccc([N+](=O)[O-])c(C(F)(F)F)c2)C1=O`, the viability (% of control) is 105%.
In the case of `Clc1ccc2c(N3CCN(CCCN4CCN(c5ccnc6cc(Cl)ccc56)CC4)CC3)ccnc2c1`, the viability (% of control) came out at 112% [at 23.2 µM].
